# According to PMC10668032, “Altered binding affinity of SIX1-Q177R correlates with enhanced WNT5A and WNT pathway effector expression in Wilms tumor”:
# In all, about 33,000 sequences were measured (“e-score”: median about -0.05, highest 2% from about 0.38 on). The full list was thinned out, with the highest values kept by preference.
# Molecular target: T1, SIX1-Q177R homeodomain (human, UniProt Q15475 108-198, Q177R)
# T1 sequence: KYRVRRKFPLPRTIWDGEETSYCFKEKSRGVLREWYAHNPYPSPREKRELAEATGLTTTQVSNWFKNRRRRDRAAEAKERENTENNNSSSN
# Assay: universal protein binding microarray; Universal all-10-mer PBM (8x60K, AMADID 030236), 300 nM GST-tagged protein, Alexa Fluor 488 anti-GST; buffer, salt, pH and temperature not stated (as in Berger); high values mean tight binding
# Conditions: protein: ivt; tags: N-terminal GST; dsDNA, one strand shown
# Outline: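 GST-tagged homeodomains were made by in vitro transcription/translation and quantified by anti-GST western blot against a recombinant GST standard curve. They were applied in duplicate at 300 nM final concentration to universal 'all 10-mer' protein binding microarrays (8×60K format). Binding was quantified as 8-mer E-scores with the Universal PBM Analysis Suite.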
row,Sequence,binding signal [E-score]
1,GTTCGGGA,0.15 ± 0.0437
2,GTAATCGA,0.204 ± 0.015
3,ACACCATC,0.4671 ± 0.000891
4,AACACGCG,0.36 ± 0.0195
5,ACACAATC,0.178 ± 0.0434
6,CTAGACCC,0.184 ± 0.00755
7,GATTACCC,0.175 ± 0.0203
8,ACGGACAC,0.41 ± 0.0174
9,CGTCACAC,0.288 ± 0.0273
10,GTCACCGA,0.175 ± 0.0101
11,CTAGTACA,0.245 ± 0.0089
12,ACCCCTAG,0.208 ± 0.00908
13,ACACAGCC,0.164 ± 0.059
14,TAGTATCA,0.221 ± 0.0229
15,ATGTGTAG,0.183 ± 0.0469
16,AGTGTTAA,0.394 ± 0.0556
17,GCGCACCC,0.236 ± 0.0394
18,GTGTTGCA,0.3853 ± 0.00118
19,TGTTATAA,0.267 ± 0.015
20,CGACACCA,0.488 ± 0.00517
21,ACACTCGG,0.408 ± 0.0187
22,GACACGTA,0.39 ± 0.0131
23,AACACGTC,0.309 ± 0.0249
24,ACTCCGCA,0.225 ± 0.0283
25,GGGTTGTA,0.169 ± 0.0161

row,Sequence,binding signal [E-score]
1,CAAACTAG,0.152 ± 0.0273
2,AGGTCGTG,0.264 ± 0.0209
3,ACTCCATA,0.2012 ± 0.000827
4,TCTAGACA,0.155 ± 0.0039
5,CCCGTGTC,0.458 ± 0.00911
6,AGGTGTTG,0.448 ± 0.00602
7,CCCCCGAG,0.188 ± 0.0196
8,ACACTACC,0.421 ± 0.00623
9,ACCATGGG,0.162 ± 0.0492
10,GTGTACCA,0.4446 ± 0.00264
11,GGTTTACA,0.16 ± 0.0137
12,CACTACCA,0.227 ± 0.00878
13,CACTACAA,0.236 ± 0.0147
14,GGAGTAGA,0.2198 ± 0.000615
15,GGATCACA,0.168 ± 0.0336
16,ATAGTACA,0.312 ± 0.0122
17,CAAAGGGG,0.188 ± 0.0422
18,CATCAGCG,0.153 ± 0.0322
19,CGCCGCAC,0.151 ± 0.00857
20,ACACCGTA,0.4704 ± 0.00388
21,GTGTACAA,0.4291 ± 0.00333
22,CACCGTAG,0.255 ± 0.00273
23,ATAGGTGC,0.193 ± 0.00788
24,CACGCTCG,0.242 ± 0.0063
25,CGGACACG,0.373 ± 0.0179

row,Sequence,binding signal [E-score]
1,AGTAACCC,0.201 ± 0.0162
2,ACCCTTAG,0.172 ± 0.00692
3,ACACTATG,0.328 ± 0.0294
4,AATTGGGG,0.17 ± 0.027
5,ATACACCC,0.46 ± 0.00688
6,ATGACTCC,0.273 ± 0.00839
7,CACCAATA,0.276 ± 0.0342
8,CTCCTACA,0.243 ± 0.0252
9,ACAGAGGT,0.156 ± 0.00829
10,GGGCACAC,0.284 ± 0.0218
11,ATCCCCCA,0.24 ± 0.0099
12,ATATAGTG,0.265 ± 0.00494
13,ACGCCCAC,0.208 ± 0.00669
14,GGCAACAC,0.4138 ± 0.00188
15,ACACTTGG,0.329 ± 0.018
16,GCCTACAC,0.442 ± 0.0046
17,ATGCGGTG,0.295 ± 0.0245
18,CACCAACA,0.377 ± 0.0268
19,ATAACACA,0.2399 ± 0.00217
20,GACGCCGA,0.174 ± 0.0331
21,ACGTAGTG,0.23 ± 0.0205
22,AAGTAATC,0.163 ± 0.0142
23,ACCCGCCG,0.258 ± 0.00942
24,ACGGATAC,0.28 ± 0.00317
25,CCCGATCC,0.2392 ± 0.00171

row,Sequence,binding signal [E-score]
1,CCCCCTCA,0.223 ± 0.0246
2,CCCGCCAC,0.195 ± 0.0268
3,ACTCCGGC,0.233 ± 0.0256
4,ACGTGTCT,0.337 ± 0.00126
5,GCGTGTAC,0.4393 ± 0.000926
6,AGACACTC,0.3634 ± 0.00141
7,CTGAACAC,0.4224 ± 0.00137
8,CCCGCGTC,0.193 ± 0.0507
9,TGGTGCAA,0.169 ± 0.0456
10,ACGTAGAG,0.156 ± 0.0478
11,GGATCCAA,0.201 ± 0.0192
12,CAACACTA,0.34 ± 0.0042
13,CGGTGTGC,0.381 ± 0.0324
14,CACGGACA,0.298 ± 0.0109
15,ACAAGGTC,0.218 ± 0.0287
16,AGATGGTG,0.2726 ± 0.000212
17,CGCGTGTC,0.414 ± 0.00637
18,TGTACGAA,0.157 ± 0.0609
19,CCCCGGCC,0.233 ± 0.0259
20,TAGGTACA,0.179 ± 0.00841
21,GGTGTCAA,0.49013 ± 0.000481
22,CACACTTC,0.205 ± 0.0263
23,CCGTGTCG,0.441 ± 0.0221
24,TCTCAACA,0.219 ± 0.0267
25,AAGACACA,0.174 ± 0.0361

row,Sequence,binding signal [E-score]
1,GCGAGACA,0.249 ± 0.00462
2,AGGGTAGG,0.176 ± 0.00576
3,AGCACCGA,0.197 ± 0.00674
4,ACACAGGG,0.158 ± 0.0633
5,GGTCACAC,0.384 ± 0.0098
6,GTTGGGGA,0.218 ± 0.00618
7,ACCCCAAA,0.205 ± 0.0372
8,AAAGGTGT,0.452 ± 0.0138
9,ACTACCCC,0.267 ± 0.00871
10,GACCCCGC,0.248 ± 0.0275
11,CGGTGTAC,0.4872 ± 0.00266
12,CGGGGTAC,0.224 ± 0.0106
13,CACACGTG,0.362 ± 0.00543
14,ACCCTAAG,0.1853 ± 0.00154
15,ACACTGAT,0.374 ± 0.00694
16,ACTAGGAG,0.219 ± 0.0299
17,CACTCACC,0.242 ± 0.0149
18,CACACCGC,0.412 ± 0.0184
19,GATACTGC,0.158 ± 0.0138
20,ACCCTCCG,0.271 ± 0.0147
21,CACGTCAC,0.16 ± 0.0113
22,CGCGTATC,0.155 ± 0.05
23,CGAGTCAC,0.196 ± 0.0324
24,CGGCTGAC,0.174 ± 0.0351
25,ACACTACT,0.393 ± 0.0188

row,Sequence,binding signal [E-score]
1,GTATCCAA,0.292 ± 0.0191
2,CACGAGTA,0.167 ± 0.0394
3,GGGTCCCA,0.1517 ± 0.0014
4,ATGAACCC,0.198 ± 0.0247
5,AAGTGTGT,0.215 ± 0.00375
6,CCGTACCC,0.1577 ± 0.00155
7,CACCGTCA,0.209 ± 0.0101
8,CCTACTCC,0.179 ± 0.0115
9,CCCCGAAA,0.168 ± 0.0462
10,ATGGTGTG,0.405 ± 0.0177
11,AATTGGTG,0.221 ± 0.00776
12,CACGTGCA,0.218 ± 0.0109
13,ACACACCG,0.428 ± 0.0122
14,ACTCTACA,0.296 ± 0.00689
15,CGCGCTAC,0.15 ± 0.0294
16,GATCCCCC,0.368 ± 0.0192
17,GTAACATA,0.196 ± 0.0373
18,CGCACCAC,0.206 ± 0.0107
19,ACCCTGAA,0.21 ± 0.0501
20,AAGCACAC,0.276 ± 0.0054
21,ACACTCGC,0.385 ± 0.0258
22,CGGACGAC,0.152 ± 0.037
23,CCCCACAG,0.172 ± 0.025
24,GACACGAC,0.436 ± 0.00629
25,ACTCCCGA,0.172 ± 0.0235

row,Sequence,binding signal [E-score]
1,AGATGGAG,0.181 ± 0.00463
2,CGTTACCC,0.207 ± 0.026
3,GGGTGACA,0.302 ± 0.0147
4,GGCACCCC,0.158 ± 0.0472
5,CTGTGACA,0.21 ± 0.00229
6,GTATACAA,0.155 ± 0.0122
7,GGATCACC,0.203 ± 0.0315
8,GGGTGATA,0.218 ± 0.0149
9,ACACTATA,0.322 ± 0.0287
10,TCGGATAA,0.194 ± 0.0204
11,CGGTGCTC,0.218 ± 0.0427
12,CCCTTTGC,0.219 ± 0.0339
13,ACACTCAA,0.39 ± 0.0152
14,ACACAGGT,0.252 ± 0.0297
15,GGTGTGGA,0.369 ± 0.0214
16,CCCCCTGC,0.156 ± 0.0255
17,TACACCCA,0.4707 ± 0.00252
18,GTATCAAA,0.159 ± 0.0425
19,CGGGTGGC,0.178 ± 0.0577
20,ACTATCGA,0.156 ± 0.0186
21,GGGTAACC,0.196 ± 0.00371
22,CAACCACG,0.155 ± 0.0108
23,CTCGTGTA,0.398 ± 0.00843
24,AACGGACA,0.278 ± 0.00733
25,ACACCAAT,0.473 ± 0.00609

row,Sequence,binding signal [E-score]
1,CGAACACG,0.3556 ± 0.00281
2,AAGGACAC,0.40482 ± 0.000361
3,CAGTCGGG,0.196 ± 0.029
4,GCACCCTA,0.226 ± 0.0182
5,CTGTGTCA,0.256 ± 0.066
6,GGGTACTA,0.224 ± 0.00292
7,CGCGCACC,0.193 ± 0.014
8,CCCCGACG,0.162 ± 0.0371
9,CCACTCGC,0.222 ± 0.00987
10,CACCCGCC,0.339 ± 0.0104
11,AAGTACAC,0.425 ± 0.0204
12,ACTGAGTG,0.1766 ± 0.000721
13,AGAAGGGG,0.223 ± 0.00875
14,ACACACTC,0.314 ± 0.0291
15,CAAGCACC,0.176 ± 0.0183
16,GGAACACC,0.4735 ± 0.00301
17,GGCGATAC,0.174 ± 0.0165
18,ACCCTCCA,0.175 ± 0.00491
19,CACCCTGA,0.339 ± 0.0238
20,ACCCAGGG,0.201 ± 0.0184
21,ACAGTACA,0.203 ± 0.0245
22,GGGGTGTA,0.4856 ± 0.000757
23,CACCGGAG,0.328 ± 0.00104
24,AAGGTGTA,0.461 ± 0.0153
25,CACCTGCA,0.213 ± 0.0191

row,Sequence,binding signal [E-score]
1,GATCCCTA,0.24 ± 0.0333
2,ACCCTTTC,0.194 ± 0.0513
3,GGAGACAC,0.397 ± 0.0125
4,CGGTGTTC,0.476 ± 0.00165
5,ACTAGCAC,0.194 ± 0.00984
6,CGACTAAC,0.192 ± 0.0385
7,ACACGCAG,0.391 ± 0.00589
8,AGTGTGGG,0.192 ± 0.0212
9,ACCTGTAT,0.17 ± 0.00632
10,GTACACCA,0.4849 ± 0.00112
11,AACCCGTG,0.23 ± 0.00447
12,CGTGAACC,0.17 ± 0.0126
13,CACCCCGG,0.338 ± 0.0167
14,CCGCAACA,0.17 ± 0.0293
15,GCACGACC,0.255 ± 0.00765
16,ACACCATA,0.459 ± 0.00633
17,CACTCGCA,0.264 ± 0.0114
18,ACAATACA,0.194 ± 0.0158
19,AGGGTGTG,0.4 ± 0.015
